The values that follow come from PubChem BioAssay (NCATS).

Assay [1] has as its target Cytochrome P450 3A4 (Homo sapiens) (UniProt P08684). Put plainly: qHTS Assay for Inhibitors and Substrates of Cytochrome P450 3A4 (AID 884). Further: nearly all actives have a fitted effect of over 50% in size. Further: potency means the concentration at half of the fitted maximal effect. On activity change, negative = inhibition: on the % scale 0 is the no-effect control and ±100 the full control effect. The procedure, abridged: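 20 nM human CYP3A4 with 25 uM Luciferin-PPXE (at KM) in 200 mM KPO4, preincubated 10 min with compound; NADPH regeneration started a 60 min RT reaction. Luciferin detected by luminescence, normalized to 57 uM ketoconazole as full inhibition.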
(qHTS replaces the single test concentration by a dilution series.)

Assay [2] has the same target. In words: qHTS Assay for Activators of Cytochrome P450 3A4 (AID 885). Further: nearly all actives have a fitted effect of over 65% in size. The procedure, abridged:
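Human CYP3A4 (20 nM) with Luciferin-PPXE at 25 uM (its KM) in 200 mM KPO4; 10 min compound preincubation, then NADPH regeneration and 60 min reaction at RT. Luciferin read by luminescence; normalized to 57 uM ketoconazole full inhibition.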

Assay [3] in a line: Confirmation and Secondary Assay for Modulators of Hemoglobin Beta Chain Splicing at IVS2 654 locus (AID 910).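 Further: per-well total GFP intensity by laser scanning cytometry after 2-day treatment; % of control where 0% means no effect.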 A digest of the protocol:
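HeLa cells stably carrying EGFP interrupted by mutant beta-globin IVS2-654 intron (CMV-driven) were treated with compound for 2 days at 37C; corrected splicing was scored as total peak GFP intensity per well (488 nm excitation, 500-520 nm emission).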

Assay [4] is described as follows: Confirmation and Secondary Assay for Modulators of Hemoglobin Beta Chain Splicing at IVS2 705 locus (AID 930).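 Further: HeLa cells stably expressing the EGFP-705 splicing reporter; GFP fluorescence per well restored by corrected splicing of the IVS2-705 intron in EGFP; % of control where 0% means no effect.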 A digest of the protocol: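 Fluorescence gain (488 nm laser, 500-520 nm PMT) reflects restored correct splicing of a mutant IVS2-705 intron inside EGFP in stably transfected HeLa cells after 2-day compound treatment.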
Assay [5] is described as follows: qHTS Assay for Lipid Storage Modulators (AID 1519; calls by dose curve; on activity change, negative = inhibition: on the % scale 0 is the no-effect control and ±100 the full control effect). The note with it: Drosophila S3 cells, BODIPY lipid droplet/cell ratio, laser cytometry, cells loaded with oleic acid; for activity change, negative = inhibition: at 57.5 µM (top of the series). The procedure, abridged: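 Cells seeded at 5,000 per well were treated with compounds over a concentration series and loaded with oleic acid (400 uM, as added). Lipid droplet fluorescence (488 nm excitation, 500-530 nm channel) was read by laser-scanning cytometry and normalized to 20 uM Triacsin C.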

Assay [6] addresses DNA dC->dU-editing enzyme APOBEC-3G (Homo sapiens) (UniProt Q9HC16). Put plainly: qHTS for inhibitors of Vif-A3G interactions: Validation (AID 588379). Further: 0% is about no effect. The procedure, abridged: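 HeLa cells stably expressing Vif and A3G-eYFP, 700 cells/well, incubated overnight at 37 deg C, then exposed to compound overnight at 37 deg C. Inhibition of Vif-mediated degradation read as increased yellow fluorescence (Ex 488/Em 500-530) by laser-scanning cytometry.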

The mark [7] stands for this setting: measured here: cell count channel max response.
[8] abbreviates: measured here: lipid channel max response.

Structures are written as SMILES. Inconclusive results are not listed. Active and inactive are the calls of the source. Unless noted, the call rests on the fitted dose curve; in most records, active means well fitted curve in the direction sought with a large enough effect; inconclusive means small, poorly fitted or top-dose-only effect, or another doubt; inactive means no such curve, though single readings can be large; an effect the other way counts as inactive or inconclusive.

Cytochrome P450 3A4 (Homo sapiens), sequence (P08684 whole entry, looked up): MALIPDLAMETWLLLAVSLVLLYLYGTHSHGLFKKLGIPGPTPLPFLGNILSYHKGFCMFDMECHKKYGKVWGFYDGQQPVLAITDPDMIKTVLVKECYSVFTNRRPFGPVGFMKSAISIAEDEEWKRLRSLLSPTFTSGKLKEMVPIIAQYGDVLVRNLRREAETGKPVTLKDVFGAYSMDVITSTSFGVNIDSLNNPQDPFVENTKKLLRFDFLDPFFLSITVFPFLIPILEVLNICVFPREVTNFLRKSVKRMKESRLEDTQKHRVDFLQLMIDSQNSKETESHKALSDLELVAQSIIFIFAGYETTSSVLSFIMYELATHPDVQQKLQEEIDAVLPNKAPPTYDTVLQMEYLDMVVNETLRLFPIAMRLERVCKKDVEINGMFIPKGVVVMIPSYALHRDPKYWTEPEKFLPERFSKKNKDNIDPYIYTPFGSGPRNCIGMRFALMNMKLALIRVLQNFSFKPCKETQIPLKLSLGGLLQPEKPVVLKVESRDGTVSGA
DNA dC->dU-editing enzyme APOBEC-3G (Homo sapiens), sequence (Q9HC16 whole entry, looked up): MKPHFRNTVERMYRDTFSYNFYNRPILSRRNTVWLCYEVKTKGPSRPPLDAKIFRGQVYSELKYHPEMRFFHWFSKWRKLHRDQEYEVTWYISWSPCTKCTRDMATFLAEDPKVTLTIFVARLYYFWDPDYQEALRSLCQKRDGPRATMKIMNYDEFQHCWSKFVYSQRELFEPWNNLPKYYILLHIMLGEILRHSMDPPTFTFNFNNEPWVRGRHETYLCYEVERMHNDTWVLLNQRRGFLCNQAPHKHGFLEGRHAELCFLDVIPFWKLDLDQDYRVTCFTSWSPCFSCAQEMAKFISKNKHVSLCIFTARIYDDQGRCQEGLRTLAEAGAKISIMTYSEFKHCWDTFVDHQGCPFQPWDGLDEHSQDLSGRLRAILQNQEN

With `CC(=O)OC1CC2C(C)(C)C(O)CC[C@@]2(C)C2CC[C@@]3(C)C(c4ccoc4)OC(=O)C4O[C@@]43[C@]12C` (stereo partly specified), the Potency in assay [1] was 2.51 µM (active). Also, the Potency entry in assay [2], in assay [3] and in assay [4] was “inactive” in each case. Besides, in assay [5], the activity change, negative = inhibition was -1.7% (inactive). Further, the max response in assay [5] (setting [7]) was -2.48%; in assay [5] (setting [8]), -4.24%.
Turning to `COc1ccccc1-c1coc2cc(O)ccc2c1=O`, the Potency in assay [1] is 25.1 µM (active). Further, the Potency result in assay [2], in assay [3] and in assay [4] was “inactive” in each case. The activity change, negative = inhibition in assay [5] was 5.08% (inactive). The max response in assay [5] (setting [7]) was -6.55%; in assay [5] (setting [8]) it was 10.3%.
For the molecule `C=CCCCCCCCCCCCc1ccco1`, the Potency entry in assay [1], in assay [3] and in assay [4] was “inactive” throughout. For the same molecule, the activity change, negative = inhibition in assay [5] is 3.13% (inactive). Also, the max response is 16.1% in assay [5] (setting [7]) and 21.7% in assay [5] (setting [8]).
Consider `CC1(C)CCC[C@]2(C)C3CC(=O)O[C@@]3(C)CC[C@H]12` (stereo partly specified), for which the Potency entry in assay [2] is “inactive”. Also, the activity change, negative = inhibition in assay [5] is 5.49% (inactive). In addition, the results for the max response in assay [5] (setting [7]) and in assay [5] (setting [8]) were 5.53% and 11.1%, respectively. Further, the molecule was called inactive in assay [6].
Consider `Cc1c(S(=O)(=O)O)oc2c1C(=O)C(=O)c1c-2ccc2c1CCCC2(C)C`, for which the Potency in assay [1] was 10 µM (active). Moreover, the Potency entry in assay [2] and in assay [4] was “inactive” throughout. In addition, the activity change, negative = inhibition in assay [5] was 4.38% (inactive). In addition, the max response in assay [5] (setting [7]) worked out at 7.96%; in assay [5] (setting [8]), 15.5%.
Turning to `COc1ccc(C2CC(=O)c3c(O)cc(OC4OC(COC5OC(C)C(O)C(O)C5O)C(O)C(O)C4O)cc3O2)cc1O` (stereo unspecified), the Potency result in assay [1] is “inactive”. The activity change, negative = inhibition in assay [5] is -2.69% (inactive). Moreover, the max response in assay [5] (setting [7]) is -19%; in assay [5] (setting [8]), -20.2%. In assay [6], the molecule was called inactive.
Consider `COc1ccc(/C=C/C(=O)c2ccc(O)cc2O)cc1`, for which the Potency in assay [1] is 2.51 µM (active). Moreover, the Potency entry in assay [2], in assay [3] and in assay [4] was “inactive” in each case. In addition, in assay [5], the activity change, negative = inhibition was 5.71% (inactive). Moreover, the results for the max response in assay [5] (setting [7]) and in assay [5] (setting [8]) were 11.7% and 19.5%, respectively.
`C=C[C@](C)(O)CCC1C(=C)CC(O)C2C(C)(C)CCCC12C` (stereo partly specified): in assay [1], the Potency was 1.58 µM (active). Further, the Potency entry in assay [2], in assay [3] and in assay [4] was “inactive” in each case. In addition, the activity change, negative = inhibition in assay [5] is 10.1% (inactive). The values for the max response in assay [5] (setting [7]) and in assay [5] (setting [8]) were 7.01% and 14.1%, respectively.
As for `COC(=O)CC1C2(C)CC34OC5(C)O[C@@]6(C7/C(=C(/O)C(C)C)C(=O)OC(c8ccoc8)[C@]7(C)C(OC(C)=O)C(OC(C)=O)[C@]6(O5)[C@@]13C)C(OC(C)=O)[C@]4(O)C2OC(=O)C(C)C` (stereo partly specified), the Potency in assay [1] is 12.6 µM (active). Also, the Potency entry in assay [2], in assay [3] and in assay [4] was “inactive” throughout. The activity change, negative = inhibition in assay [5] was 8.78% (inactive). The results for the max response in assay [5] (setting [7]) and in assay [5] (setting [8]) were 16.6% and 29.3%, respectively.
As to `COc1ccc(C(C)C(=O)c2ccc(O)cc2O)cc1` (stereo unspecified), the Potency in assay [1] is 3.98 µM (active). For the same molecule, the Potency result in assay [2], in assay [3] and in assay [4] was “inactive” throughout. The activity change, negative = inhibition in assay [5] was 0.578% (inactive). In addition, the max response in assay [5] (setting [7]) was -18.6%; in assay [5] (setting [8]) it was -16.9%.
For `CC(=O)OC1CC2C(C)(C)C(=O)CC[C@]2(C)C2CC[C@@]3(C)C(c4ccoc4)OC(=O)C4OC43[C@]12C` (stereo partly specified), the Potency in assay [1] was 3.98 µM (active). The Potency entry in assay [2], in assay [3] and in assay [4] was “inactive” each time. Further, the activity change, negative = inhibition in assay [5] was 5.91% (inactive). Further, the results for the max response in assay [5] (setting [7]) and in assay [5] (setting [8]) were 22.7% and 27.2%, respectively.
